Laboratory results: PubChem BioAssay AID504834 (National Center for Advancing Translational Sciences (NCATS), 2011)
In all, about 320,000 compounds went through this assay and about 22,000 (6.9%) were called active. Another 27% or so got no clear call; they are omitted. Calls come from the whole dose curve; as a rule, active = well fitted inhibition curve with a large enough effect; inconclusive = small, poorly fitted or top-dose-only effect, or another doubt; inactive = no such curve, though single readings can be large or run the other way. The list comes from a sample in which actives are over-represented; it also holds similar structures and randomly drawn compounds. Where a call stands in place of a potency, no number is given.

Experiment: Primary qHTS for delayed death inhibitors of the malarial parasite plastid, 96 hour incubation
Conditions: P. falciparum luciferase reporter growth; series mostly up to 28.7 µM
How it was run: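 Compounds incubated with erythrocytes infected by luciferase-expressing P. falciparum (2% hematocrit, 0.05% parasitemia final) for 96 hours, 37 C in 5% CO2. Growth inhibition scored as decreased luciferase luminescence.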
Potency is the fitted concentration of half-maximal effect.

SMILES	Potency
C=CCN1C(=O)C(O)(CC(=O)c2ccccn2)c2ccccc21 (centres undefined)	inactive
O=C(c1ccc(Oc2ccc(Cl)cc2)c([N+](=O)[O-])c1)N1CCCC1	inactive
Cc1ccc(NC(=O)COC(=O)C2C3CC4OC(=O)C2C4C3)cc1Cl (centres undefined)	inactive
Cc1cc(-c2ccc(S(=O)(=O)N3CCc4ccccc4C3)s2)on1	inactive
CC1=CCC2C(=O)N(c3cccc(C(=O)NC(C)c4ccccc4)c3)C(=O)C2C1 (centres undefined)	inactive
Cc1ccc(CSCCNC(=O)CN(c2ccc(F)cc2)S(C)(=O)=O)cc1	inactive
OC(c1ccc(Cl)cc1)C(CN1CCOCC1)c1ccccc1 (centres undefined)	2.08 µM (active)
CN(C)S(=O)(=O)N1CCC(Oc2cccc(C(=O)NCCCC3CCCC3)c2)CC1	inactive
O=C(COc1ccc(Cl)cc1)NCCC1=CCCCC1	inactive
C=CCCC(=O)Nc1nc(C)c(-c2csc(Nc3ccc(Cl)cc3)n2)s1	0.657 µM (active)
Cc1ccc(-n2c(SCC(=O)NCCC3=CCCCC3)nc3n[nH]c(C)c3c2=N)cc1Cl	inactive
Cc1ccc(S(=O)(=O)N(C)c2nc3ccccc3n3c(C(C)C)nnc23)cc1	11.7 µM (active)
O=C(COc1cccc(-n2cnnn2)c1)NCCC1=CCCCC1	10.4 µM (active)
CC(NS(=O)(=O)c1ccc(Br)cc1)C(=O)NCC1CCCO1 (centres undefined)	inactive
Cn1c(N)c(C(=O)COC(=O)c2cnc(Cl)c(Cl)c2)c(=O)n(C)c1=O	inactive
COc1ccc2[nH]c(=O)c(C3c4cc(OC)c(OC)cc4CCN3C(=O)c3ccco3)cc2c1 (centres undefined)	inactive
CCCCCCn1c(CN2CCCC(C)C2)nc2c1c(=O)n(C)c(=O)n2C (centres undefined)	inactive
C[C@@H](NC(=O)c1nc[nH]c1C(=O)N1CCN(C(=O)OC(C)(C)C)CC1)c1ccccc1	inactive
Cc1ccc(NC(=O)C/C(N)=N/O)cc1Cl	inactive
COc1cc(NC(=O)c2ccccc2)c(OC)cc1NC(=O)Cc1ccccc1	inactive
O=C(CSc1nnc(-c2ccccc2)o1)N1CCOCC1	inactive
COC(=O)CC1=NN(c2ccccc2)C(=O)C1	5.22 µM (active)
COc1nc(Oc2ccc(=O)n(C)n2)nc(N(C)C)n1	3.7 µM (active)

SMILES	Potency
Cc1ccc(N2CC(C(=O)NCCS(=O)(=O)N3CCN(c4ccccc4)CC3)CC2=O)cc1 (centres undefined)	inactive
CCOC(=O)N1CCN(S(=O)(=O)c2ccc(-n3cnnn3)cc2)CC1	inactive
CCOC(=O)C(Cc1ccccc1)NC(=O)CCC(=O)c1ccc(OC)cc1 (centres undefined)	inactive
COc1cccc(-c2ccc3c(c2)S(=O)(=O)c2cccc(C(=O)O)c2C3=O)c1OC	inactive
CC1CCN(C(=O)CCNC(=O)c2ccccc2)CC1	inactive
CCOc1ccc(C(=O)Nc2cccc(SC)c2)cc1	inactive
CSc1ccc(S(=O)(=O)NCC(=O)OCC(=O)NC2(C#N)CCCCC2)cc1[N+](=O)[O-]	inactive
Cc1ccc(-c2nn(-c3ccccc3)cc2C(=O)NCCCN2CCCC2=O)cc1	inactive
CCOC(=O)c1nnn(-c2nonc2-n2cccc2)c1CN1CCC(C(=O)OCC)CC1	0.928 µM (active)
CN(C)CCCN1C(=O)CSC1c1ccc([N+](=O)[O-])cc1 (centres undefined)	inactive
CCCCCN(C(=O)CCC(=O)OCCOc1ccc(OC)cc1)c1c(N)n(CCCC)c(=O)[nH]c1=O	inactive
CCOc1ccc(NC(=O)c2ccc(NC(=O)CN3C(=O)C(=O)N(CC(C)C)C3=O)cc2)cc1	inactive
CCCCc1ccc(NC(=O)NCc2cccnc2)cc1	inactive
CCOC(=O)Nc1ccc(NC(=O)OCC)cc1	inactive
CCNc1nc(Oc2ccc(C(=O)OC)cc2)nc(N2CCOCC2)n1	inactive
Cc1cc(C)cc(NC(=O)c2cccc(NC(=O)C3C4CC5OC(=O)C3C5C4)c2)c1 (centres undefined)	0.0738 µM (active)
O=C(Nc1ccc(S(=O)(=O)Nc2nccs2)cc1)c1cc(=O)[nH]c2ccccc12	inactive
CCOc1ccc(-c2nc(C)sc2CC(=O)O)cc1	inactive
CCCCn1c(N)c(N(CC(C)C)C(=O)C2CSC3(C)CCC(=O)N23)c(=O)[nH]c1=O (centres undefined)	inactive
CC(C)c1cc(CN2CCOCC2)cc(C(C)C)c1O	10.4 µM (active)
COc1cc(OC)nc(NC(=O)CCl)n1	inactive
NC(=O)C1CC(=O)N(c2ccc(OCC(=O)NCc3ccccc3)cc2)C1 (centres undefined)	inactive
CCN(CC(=O)Nc1c(F)cccc1F)C(=O)CN1c2cccc3cccc(c23)S1(=O)=O	inactive

SMILES	Potency
Cc1c([N+](=O)[O-])c(N)nn1C	inactive
CC(C)(C)c1ccccc1NC(=O)CN1C(=O)NC2(CCCC2)C1=O	inactive
COc1cc(/C=N/N2CCN(c3ccccc3)CC2)ccc1OC(C)=O	inactive
Cc1ccc(C(=O)Nc2ccn(C)n2)cc1	inactive
O=C(O)CCCn1cc(NC(=O)COc2cccc(Cl)c2)cn1	14.7 µM (active)
COc1ccc(-c2cc(=O)oc3cc(OCC(=O)N[C@@H](Cc4c[nH]c5ccccc45)C(=O)O)ccc23)cc1	inactive
CC12CN3CCN(CC(C3)/C1=N\NC(=O)c1ccccc1N)C2	inactive
CN(C)N1C(N)=C(C#N)C(c2ccc(Br)cc2)C2=C1CCCC2=O (centres undefined)	2.94 µM (active)
CCCCn1c(N)c(N(CCOC)C(=O)c2cccc(S(=O)(=O)N(C)c3ccccc3)c2)c(=O)[nH]c1=O	inactive
Cc1cc(C)cc(C(=O)NC(CC(N)=O)c2ccc(N3CCC(N4CCCCC4)CC3)c([N+](=O)[O-])c2)c1 (centres undefined)	inactive
COc1ccc(NC(=O)CCC(=O)Nc2cc(OC)c(NC(=O)c3ccco3)cc2OC)c(OC)c1	inactive
COc1cc(Cl)c(S(=O)(=O)n2cnc(C)c2)cc1Cl	inactive
Cc1ccc(N(C(=O)CNC(=O)c2ccco2)C(C(=O)NC2CCCC2)c2ccncc2)cc1 (centres undefined)	inactive
CCOC(=O)N1CCC(NC(=O)CCc2ccccc2)CC1	inactive
O=C(CCc1ccccc1)NCc1cccnc1	inactive
CCOc1c(OC)cc(C2C(C#N)=C(N)Oc3n[nH]c(-c4ccncc4)c32)cc1OC (centres undefined)	inactive
O=C(c1cccc(Cl)c1)N1CCN(Cc2ccccc2)CC1	inactive
O=S(=O)(NC1CC1)c1ccc(Cl)cc1	inactive
CC(=C/c1ccccc1)/C=N/NC(=O)c1cc(C)oc1C	9.28 µM (active)
COc1ccc2c(c1)c1ncn(Cc3ccccn3)c(=O)c1n2C	inactive
COc1cc(OC)cc(-c2c(-c3cccs3)c3cc(-c4ccc(OC)cc4F)ccc3n2C)c1	5.86 µM (active)
COc1ccc(F)cc1C(=O)COC(=O)c1n[nH]c(=O)c2ccccc12	inactive
O=C(CC1N=C2c3ccccc3N=C(SCc3ccccc3Cl)N2C1=O)NCc1ccco1 (centres undefined)	inactive
